# UGM FP inh: blocks M. tuberculosis UGM enzyme. purified UGM, fluorescence polarization probe displacement. inhibition, % at 10 µM. hit rate 0.06% among 320,000. P9WIQ1. AID 504406; in the data active means inhibition above about 10%, passing the limit was not always enough
# Target sequence (P9WIQ1 whole entry, looked up): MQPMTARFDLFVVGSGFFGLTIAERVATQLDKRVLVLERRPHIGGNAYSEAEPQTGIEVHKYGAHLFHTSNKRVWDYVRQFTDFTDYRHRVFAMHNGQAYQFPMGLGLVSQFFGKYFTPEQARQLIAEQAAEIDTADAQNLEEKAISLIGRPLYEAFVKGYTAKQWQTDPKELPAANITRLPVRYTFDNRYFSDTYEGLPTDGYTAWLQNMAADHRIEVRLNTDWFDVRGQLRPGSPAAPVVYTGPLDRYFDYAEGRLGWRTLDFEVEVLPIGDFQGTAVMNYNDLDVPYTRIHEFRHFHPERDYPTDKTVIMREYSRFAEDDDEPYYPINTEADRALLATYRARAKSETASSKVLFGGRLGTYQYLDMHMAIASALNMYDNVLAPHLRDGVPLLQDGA
# Mtb FBA inh: Mtb fructose-bisphosphate aldolase inhibition | P9WQA3 | inhibition, % at 1 µM | hit rate 2.3% among 360,000 | purified M. tuberculosis FBA, fluorescence read-out;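 further: 0% = vehicle and 100% = reference inhibitor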
# Rv3671c inh: inhibits the M. tuberculosis serine protease Rv3671c; inhibition, % at 5.96 µM; AID 2606; hit rate 0.048% among 320,000; in the data active means inhibition above about 38%;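 further: extracellular domain of Rv3671c used as enzyme; 0% = enzyme with DMSO and 100% = no enzyme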
# FadD28 FP inh: blocks FadD28 binding to the bisubstrate probe. fluorescence polarization. inhibition, % at 12.5 µM. hit rate 0.22% among 360,000; in the data active means inhibition above about 8.5%, passing the limit was not always enough
# GDH-TPI counter-1: GDH-TPI coupled enzyme inhibition counter-screen; GDH-TPI coupled enzyme counterscreen, NADH absorbance; inhibition, % at 4.8 µM; hit rate 1.2% among 360,000; AID 588335; in the data active means inhibition above about 30%;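 further: 0% = DMSO wells and 100% = wells lacking the enzyme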
# Mtb hypoxia inh: inhibitors of hypoxia-regulated fluorescent reporter in Mycobacterium tuberculosis | M. tuberculosis hypoxia-regulated fluorescent reporter, fluorescence | fluorescence inhibition, % (no concentration beside the values) | hit rate 0.1% among 300,000 | AID 1159583; in the data active means fluorescence inhibition mostly above about 23%, no sharp cut-off; inactive means mostly below about 17%
# Mtb FBA inh conf: confirmation of M. tuberculosis fructose-bisphosphate aldolase inhibitors; hit rate 78% among 5,600; AID 651616; purified M. tuberculosis FBA, fluorescence read-out; shares compounds with Mtb FBA inh; inhibition, % at 1 µM;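 further: 0% = vehicle wells and 100% = reference inhibitor wells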
# GDH-TPI counter-2: counter-screen for M. tuberculosis FBA inhibitors: GDH-TPI coupled enzyme inhibition; shares compounds with Mtb FBA inh; GDH-TPI coupled enzyme counterscreen, fluorescence; inhibition, % at 1 µM; hit rate 81% among 5,600; AID 652141; in the data active means inhibition above about 10%
# An asterisk follows results filed as active; . = no result shown; + = active, no number. The list is not random: actives were taken first. Their share in the collection is about 3.5%. Unless noted, no stated cut-off is given here; in the data, active means inhibition above about 27%; inactive means the rest.
SMILES,UGM FP inh,Mtb FBA inh,Rv3671c inh,FadD28 FP inh,GDH-TPI counter-1,Mtb hypoxia inh,Mtb FBA inh conf,GDH-TPI counter-2
O=c1c(-c2ccc(O)cc2)coc2cc(O)ccc12,2,24,-2,-2,15,-3,.,.
Cc1c(C)c2ccc(OCC(=O)N(C)C3CCS(=O)(=O)C3)c(C)c2oc1=O (centres undefined),0,89*,-3,1,8,-2,71*,64*
O=c1[nH]c2ccccc2nc1-c1cccs1,-3,104*,-8,0,15,4,143*,107*
CCN(CC)C(=O)CN1C(=O)c2cccc3cccc(c23)C1=O,0,38*,-8,-3,6,-5,130*,88*
CC(=O)N1CCc2c(sc(NC(=O)C3CCCN3S(=O)(=O)c3cccs3)c2C#N)C1 (centres undefined),3,33*,9,0,8,1,48*,35*
COc1ccc(OCC(=O)Nc2cc(-c3nn(C)c(=O)c4ccccc34)ccc2N2CCOCC2)cc1,4,27*,6,0,-2,-2,6,-3
CCOc1ccc(-c2cc(C)[n+](CCO)c(-c3ccc(OCC)cc3)c2)cc1,1,63*,3,-3,28,12,67*,49*
COC(=O)C1=C(c2ccc(-c3ccccc3)c(F)c2)C[C@@H]2CC[C@H]1N2C(=O)NCCNC(C)=O,0,43*,5,-3,3,.,45*,38*
Cc1ccc(/C=C/C(=O)Nc2cc(=O)n(C)c(=O)n2C)o1,4,-3,0,-1,2,6,.,.
COc1cc(C=Nn2cnnc2-n2nc(C)cc2C)cc([N+](=O)[O-])c1O,.,.,.,.,.,1,.,.
CC(=O)Nc1cccc2cc(O)ccc12,.,-1,.,-1,11,11,.,.
CN1CCN(C(=O)c2cc3ccccc3oc2=O)CC1,-1,2,0,0,2,.,.,.
COc1cc(C=NNc2nc(Nc3ccccc3)nc(N3CCOCC3)n2)ccc1OC(=O)c1ccco1,.,.,.,.,.,1,.,.
Cc1cc(NC(=O)CCC(=O)N(c2ccccc2C)C(C(=O)NC2CCCC2)c2ccccc2)no1 (centres undefined),-3,86*,3,-1,8,-6,+,167*
COc1ccc(-c2nnc3ccc(SCC(=O)NCc4ccco4)nn23)cc1OC,-1,-1,8,-1,2,-7,.,.
CCOC(=O)c1c(NC(=O)C(=O)NN=C(C)c2ccc(OC)cc2)sc2c1CCCCC2,.,.,.,.,.,7,.,.
CCCCOC(=O)c1cc(-c2ccc(C=Nn3cnnc3)o2)ccc1Cl,.,.,.,.,.,12,.,.
Cc1cccc(-n2c(SCC(=O)Nc3nnc(C)s3)nnc2-c2ccoc2C)c1,1,46*,-9,-1,6,.,38*,31*
CCOc1ccc(-c2c(C(=O)NN=Cc3cccnc3)nnn2-c2nonc2N)cc1,.,.,.,.,.,-2,.,.
Cc1ccc(Oc2coc3cc(O)ccc3c2=O)cc1,4,40*,-10,.,17,-5,53*,57*
O=C(Nc1ncc(Cc2ccccc2)s1)C1=NCCN1,-2,65*,1,0,9,13,93*,77*
CCCCOc1ncnc2c1[nH]c1ccc(F)cc12,1,32*,-9,-5,-2,2,189*,160*
COc1ccc(C2Nc3ccccc3C(=O)N2NS(C)(=O)=O)c(OC)c1 (centres undefined),1,28*,1,-3,4,2,12,1
Cc1nc2ccc(C(=O)O)cc2c2c1CC(C)S2 (centres undefined),1,61*,9,-8,3,.,44*,30*
CC(=O)Oc1ccc(C(=O)Nc2ccc3c(c2)C(=O)N(CCC(=O)O)C3=O)cc1,3,47*,4,-4,23,11,132*,110*
SMILES,UGM FP inh,Mtb FBA inh,Rv3671c inh,FadD28 FP inh,GDH-TPI counter-1,Mtb hypoxia inh,Mtb FBA inh conf,GDH-TPI counter-2
CCCCn1c(=NC(=O)c2cccnc2)c(C(=O)OCC)cc2c(=O)n3ccccc3nc21,.,56*,.,-4,-12,-85,134*,91*
Cc1nc(-c2cccc(S(=O)(=O)N3CCC(C)CC3)c2)cs1,2,41*,-1,-3,0,1,+,+
CC(=O)Nc1ccc(S(=O)(=O)NC(C)c2ccccc2)cc1 (centres undefined),1,31*,.,0,2,9,123*,95*
C=CCNc1nc(NCC)nc(N2CCOCC2)n1,2,-2,-12,-4,-2,.,.,.
COc1cccc(CNC(=O)c2ccc3c(c2)N(C)CCS3)c1OC,-2,88*,2,-4,-9,-5,49*,45*
Cc1nn(-c2ccccn2)c(N)c1N=O,-1,-7,4,-3,16,14,.,.
c1ccc(-n2nnnc2SCc2cn3cccnc3n2)cc1,.,43*,-9,0,6,8,76*,57*
Cc1oc(-c2ccccc2Cl)nc1CSCC(=O)NC1CCCC1,0,1,0,-3,-7,10,.,.
O=C(CN1c2cccc3cccc(c23)S1(=O)=O)N1CCOCC1,-1,12,-6,0,13,3,.,.
Cn1c(=O)c(=O)n(C)c2cc(S(=O)(=O)CCC(=O)Nc3cccc(C(F)(F)F)c3)ccc21,2,-1,2,-1,7,8,.,.
CCOC(=O)c1cc2c(=O)n3ccccc3nc2n(C)c1=NC(=O)c1c(-c2c(F)cccc2Cl)noc1C,0,33*,4,-2,-5,8,162*,132*
Cc1c(-n2cc(C(=O)O)c(=O)c3cc(F)c(N4CCCC4)c(F)c32)c(=O)n(-c2ccccc2)n1C,-1,-1,0,-2,-1,2,.,.
OCCC1CC(O)C(O)[C@]2(CCc3ccccc3CO2)O1 (some centres undefined),.,.,.,.,.,1,.,.
Fc1ccc2[nH]c3c(Cl)ncnc3c2c1,-1,40*,-1,-2,0,4,164*,158*
Cn1c(-c2ccc(CN3CCCCC3)o2)nc2ccccc21,-4,33*,-2,-3,4,.,20,12*
Cc1c(C)c2ccc(OC(C)C(=O)NCCCn3ccnc3)c(C)c2oc1=O (centres undefined),1,55*,-10,-5,21,15,67*,51*

# High-throughput results deposited in PubChem BioAssay by several laboratories.
